# Laboratory results: PubChem BioAssay (Tox21)
# A number with no mark means an inactive call. Inconclusive results are not listed. A call without a number means that no potency is given here. Activity calls are given as the source filed them. Calls follow the shape of the dose curve; as a rule, active = well fitted curve in the direction sought with a large enough effect in the repeat runs; inconclusive = weak or mixed curves; inactive = no such curve, though single readings can be large; an effect the other way counts as inactive or inconclusive.
# Tests used:
# [1] = Human pregnane X receptor (PXR) small molecule agonists, qHTS cell viability counter screen (AID 1346977); also: nearly all actives have a fitted effect of over 50% in size; also: potency is read from the fitted curve at half-maximal effect
# In short: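 Fluorescence read-out (CellTiter-Fluor) of viability in PXR-Luc HepG2 cells, multiplexed with the luciferase agonist read. Compounds in DMSO added after 5hr plating; 24hr total exposure at 37C, 5% CO2.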
# [2] = Caspase-3/7 induction in CHO-K1 cells by small molecules, qHTS cell viability counter screen (AID 1346979); also: nearly all actives have a fitted effect of over 35% in size; also: potency is read from the fitted curve at half-maximal effect
# In short: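 CHO-K1 wt, 1,500 cells/well; 5hr pre-incubation 37C/5% CO2; compound pin transfer (DMSO); 16hr exposure; CellTiter-Fluor added, 1hr, fluorescence read.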
# [3] = Caspase-3/7 induction in CHO-K1 cells by small molecules, qHTS assay (AID 1346980); also: nearly all actives have a fitted effect of over 15% in size
# In short: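 Wild-type cells were seeded at 1,500 per well and settled 5 hr at 37 C, 5% CO2, then exposed to DMSO-dissolved compounds for 17 hr. Caspase-Glo 3/7 reagent was added, and luminescence was read after 30min at room temperature.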
# [4] = Caspase-3/7 induction in HepG2 cells by small molecules, qHTS cell viability counter screen (AID 1346981); also: nearly all actives have a fitted effect of over 30% in size; also: potency is read from the fitted curve at half-maximal effect; as to activity change, negative = cytotoxicity: series mostly up to about 92 µM
# In short: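 Cell viability is measured as a cytotoxicity counter screen alongside the Caspase-Glo 3/7 readout in identical wells. Wild-type HepG2 cells are treated with test compounds for 16 hr at 37 C before CellTiter-Fluor addition and a 1-hr incubation.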
# [5] = target: Cytochrome P450 2D6 (Homo sapiens) (UniProt P10635); test: Cytochrome P450 Family 2 Subfamily D Member 6 (CYP2D6) small molecule antagonists: luciferase reporter qHTS assay (AID 1671196); also: nearly all actives have a fitted effect of over 50% in size; also: potency is read from the fitted curve at half-maximal effect; as to activity change, negative = inhibition: series mostly up to about 120 µM
# Cytochrome P450 2D6 (Homo sapiens), sequence (P10635 whole entry, looked up): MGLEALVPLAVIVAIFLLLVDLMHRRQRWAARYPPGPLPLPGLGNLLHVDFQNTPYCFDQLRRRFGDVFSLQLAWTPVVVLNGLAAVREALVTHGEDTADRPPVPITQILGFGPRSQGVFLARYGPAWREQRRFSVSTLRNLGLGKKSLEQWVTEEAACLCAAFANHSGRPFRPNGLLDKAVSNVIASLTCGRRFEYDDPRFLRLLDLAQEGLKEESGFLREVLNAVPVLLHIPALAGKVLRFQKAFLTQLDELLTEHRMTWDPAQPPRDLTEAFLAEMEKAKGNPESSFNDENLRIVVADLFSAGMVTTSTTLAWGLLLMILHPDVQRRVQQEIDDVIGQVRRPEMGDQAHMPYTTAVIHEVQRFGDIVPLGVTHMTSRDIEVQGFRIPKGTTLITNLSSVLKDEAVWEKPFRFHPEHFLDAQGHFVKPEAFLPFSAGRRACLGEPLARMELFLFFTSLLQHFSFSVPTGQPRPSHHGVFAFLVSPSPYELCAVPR
# In short: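 Enzyme and proluciferin substrate were first combined with test chemical for 10 min at room temperature. Adding NADPH regeneration solution started a 1 h reaction, stopped with luciferin detection reagent and read by luminescence 20 min later.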
# [6] = target: Cytochrome P450 2C19 (Homo sapiens) (UniProt P33261); test: Cytochrome P450 Family 2 Subfamily C Member 19 (CYP2C19) small molecule antagonists: luciferase reporter qHTS assay (AID 1671197); also: nearly all actives have a fitted effect of over 65% in size; also: potency is read from the fitted curve at half-maximal effect; as to activity change, negative = inhibition: series mostly up to about 120 µM
# Cytochrome P450 2C19 (Homo sapiens), sequence (P33261 whole entry, looked up): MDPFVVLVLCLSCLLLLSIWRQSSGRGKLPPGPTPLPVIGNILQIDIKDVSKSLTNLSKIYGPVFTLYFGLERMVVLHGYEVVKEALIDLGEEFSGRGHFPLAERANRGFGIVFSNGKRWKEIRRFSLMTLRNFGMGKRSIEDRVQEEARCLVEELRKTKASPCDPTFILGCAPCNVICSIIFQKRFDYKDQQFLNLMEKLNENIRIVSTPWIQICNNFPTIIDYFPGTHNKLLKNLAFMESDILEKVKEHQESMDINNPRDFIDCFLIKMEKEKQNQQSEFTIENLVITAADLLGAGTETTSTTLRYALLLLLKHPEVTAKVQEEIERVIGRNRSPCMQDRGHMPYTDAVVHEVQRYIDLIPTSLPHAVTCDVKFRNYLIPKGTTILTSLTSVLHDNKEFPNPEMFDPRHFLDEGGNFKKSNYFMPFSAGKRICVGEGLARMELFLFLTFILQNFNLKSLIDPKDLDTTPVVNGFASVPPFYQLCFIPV
# In short: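 P450-Glo CYP2C19 screening system; proluciferin substrate; DMSO compound stocks; 10 min RT preincubation; NADPH regeneration, 1 h at 37C; luciferin detection reagent, 20 min RT; luminescence as RLU.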
# [7] = target: Cytochrome P450 2C9 (Homo sapiens) (UniProt P11712); test: Cytochrome P450 Family 2 Subfamily C Member 9 (CYP2C9) small molecule antagonists: luciferase reporter qHTS assay (AID 1671198); also: nearly all actives have a fitted effect of over 50% in size; also: potency is read from the fitted curve at half-maximal effect; as to activity change, negative = inhibition: series mostly up to about 120 µM
# Cytochrome P450 2C9 (Homo sapiens), sequence (P11712 whole entry, looked up): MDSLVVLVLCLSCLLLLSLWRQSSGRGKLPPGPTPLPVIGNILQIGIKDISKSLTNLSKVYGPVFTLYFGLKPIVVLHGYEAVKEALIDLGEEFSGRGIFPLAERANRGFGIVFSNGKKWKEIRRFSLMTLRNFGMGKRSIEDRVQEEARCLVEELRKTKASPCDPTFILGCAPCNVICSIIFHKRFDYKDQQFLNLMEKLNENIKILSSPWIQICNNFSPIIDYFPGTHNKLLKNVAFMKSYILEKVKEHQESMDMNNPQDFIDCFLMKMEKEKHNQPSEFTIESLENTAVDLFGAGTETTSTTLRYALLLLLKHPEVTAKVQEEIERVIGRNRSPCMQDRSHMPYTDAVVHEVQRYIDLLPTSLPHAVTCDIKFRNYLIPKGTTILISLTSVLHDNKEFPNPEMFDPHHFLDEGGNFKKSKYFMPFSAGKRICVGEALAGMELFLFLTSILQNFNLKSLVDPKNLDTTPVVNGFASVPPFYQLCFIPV
# In short: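 CYP2C9 activity was measured with a P450-Glo proluciferin substrate. Enzyme–substrate mix was held with compound for 10 min at room temperature, then NADPH regeneration solution was added for 1 h at 37C. Luciferin product was read as luminescence.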
# [8] = target: Cytochrome P450 1A2 (Homo sapiens) (UniProt P05177); test: Cytochrome P450 Family 1 Subfamily A Member 2 (CYP1A2) small molecule antagonists: luciferase reporter qHTS assay (AID 1671199); also: nearly all actives have a fitted effect of over 50% in size; also: potency is read from the fitted curve at half-maximal effect; as to activity change, negative = inhibition: series mostly up to about 120 µM
# Cytochrome P450 1A2 (Homo sapiens), sequence (P05177 whole entry, looked up): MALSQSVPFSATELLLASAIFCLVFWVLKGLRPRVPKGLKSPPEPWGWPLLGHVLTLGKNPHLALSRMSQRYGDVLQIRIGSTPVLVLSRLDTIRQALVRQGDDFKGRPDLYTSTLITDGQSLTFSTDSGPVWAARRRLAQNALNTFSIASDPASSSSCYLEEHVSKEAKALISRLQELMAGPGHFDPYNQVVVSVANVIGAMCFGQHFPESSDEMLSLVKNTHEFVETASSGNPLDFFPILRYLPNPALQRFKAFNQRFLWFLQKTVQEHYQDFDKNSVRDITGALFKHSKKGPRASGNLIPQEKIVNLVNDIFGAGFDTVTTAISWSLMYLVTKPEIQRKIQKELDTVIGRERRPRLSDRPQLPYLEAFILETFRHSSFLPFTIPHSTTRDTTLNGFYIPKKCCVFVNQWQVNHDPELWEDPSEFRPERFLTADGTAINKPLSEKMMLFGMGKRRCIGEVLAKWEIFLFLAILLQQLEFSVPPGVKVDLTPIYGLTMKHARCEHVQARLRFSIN
# In short: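 Compounds were incubated with CYP1A2 and a luminogenic proluciferin substrate for 10 min at room temperature before the reaction was started with NADPH regeneration solution. After 1 h, detection reagent was added and light output, proportional to CYP activity, was recorded.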
# [9] = target: Voltage-gated inwardly rectifying potassium channel KCNH2 (Homo sapiens) (UniProt Q12809); test: Human Ether-a-go-go-Related Gene (hERG) channel small molecule antagonists: fluorescence cell-based qHTS assay (AID 1671200); also: nearly all actives have a fitted effect of over 50% in size; also: potency is read from the fitted curve at half-maximal effect;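 as to activity change, negative = inhibition: hERG-expressing U2OS cells given a thallium stimulus after FluxOR II dye loading; series mostly up to about 77 µM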
# Voltage-gated inwardly rectifying potassium channel KCNH2 (Homo sapiens), sequence (Q12809 whole entry, looked up): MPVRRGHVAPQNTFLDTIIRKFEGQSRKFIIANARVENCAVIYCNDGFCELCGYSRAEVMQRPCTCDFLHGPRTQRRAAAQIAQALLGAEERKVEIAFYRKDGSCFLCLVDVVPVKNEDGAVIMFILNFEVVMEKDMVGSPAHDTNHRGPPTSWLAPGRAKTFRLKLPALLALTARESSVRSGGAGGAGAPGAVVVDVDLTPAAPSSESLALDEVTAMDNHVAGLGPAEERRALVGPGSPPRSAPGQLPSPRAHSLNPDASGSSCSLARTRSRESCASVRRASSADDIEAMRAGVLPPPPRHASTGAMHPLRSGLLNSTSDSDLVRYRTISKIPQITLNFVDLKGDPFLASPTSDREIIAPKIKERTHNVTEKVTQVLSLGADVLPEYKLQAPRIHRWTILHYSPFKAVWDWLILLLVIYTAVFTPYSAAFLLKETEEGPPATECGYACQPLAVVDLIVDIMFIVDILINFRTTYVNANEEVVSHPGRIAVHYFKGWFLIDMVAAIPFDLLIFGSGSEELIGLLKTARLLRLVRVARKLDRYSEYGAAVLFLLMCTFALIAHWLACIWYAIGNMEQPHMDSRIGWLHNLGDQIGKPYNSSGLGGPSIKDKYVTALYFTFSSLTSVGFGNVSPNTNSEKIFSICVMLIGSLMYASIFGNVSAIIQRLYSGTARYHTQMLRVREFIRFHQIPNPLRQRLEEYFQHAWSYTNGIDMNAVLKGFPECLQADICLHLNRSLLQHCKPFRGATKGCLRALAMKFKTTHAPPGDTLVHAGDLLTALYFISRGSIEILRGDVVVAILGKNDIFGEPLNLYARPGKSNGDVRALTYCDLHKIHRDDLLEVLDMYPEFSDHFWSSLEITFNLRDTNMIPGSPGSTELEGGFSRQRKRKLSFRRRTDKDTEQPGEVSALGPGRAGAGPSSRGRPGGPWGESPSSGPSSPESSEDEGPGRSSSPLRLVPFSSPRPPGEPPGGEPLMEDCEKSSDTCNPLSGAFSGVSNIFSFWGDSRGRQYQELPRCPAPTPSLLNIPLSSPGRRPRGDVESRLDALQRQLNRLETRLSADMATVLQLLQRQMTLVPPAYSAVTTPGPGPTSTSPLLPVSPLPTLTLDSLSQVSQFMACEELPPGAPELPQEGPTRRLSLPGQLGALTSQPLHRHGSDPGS
# In short: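 Read-out: thallium influx as a surrogate for potassium, tracked as fluorescence (480 nm ex/540 nm em) every second for 2 min after Stimulus Buffer addition in dye-loaded hERG-U2OS cells.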
# [10] = target: Cytochrome P450 3A4 (Homo sapiens) (UniProt P08684); test: Cytochrome P450 Family 3 Subfamily A Member 4 (CYP3A4) small molecule antagonists: luciferase reporter qHTS assay (AID 1671201); also: nearly all actives have a fitted effect of over 50% in size; also: potency is read from the fitted curve at half-maximal effect; as to activity change, negative = inhibition: series mostly up to about 120 µM
# Cytochrome P450 3A4 (Homo sapiens), sequence (P08684 whole entry, looked up): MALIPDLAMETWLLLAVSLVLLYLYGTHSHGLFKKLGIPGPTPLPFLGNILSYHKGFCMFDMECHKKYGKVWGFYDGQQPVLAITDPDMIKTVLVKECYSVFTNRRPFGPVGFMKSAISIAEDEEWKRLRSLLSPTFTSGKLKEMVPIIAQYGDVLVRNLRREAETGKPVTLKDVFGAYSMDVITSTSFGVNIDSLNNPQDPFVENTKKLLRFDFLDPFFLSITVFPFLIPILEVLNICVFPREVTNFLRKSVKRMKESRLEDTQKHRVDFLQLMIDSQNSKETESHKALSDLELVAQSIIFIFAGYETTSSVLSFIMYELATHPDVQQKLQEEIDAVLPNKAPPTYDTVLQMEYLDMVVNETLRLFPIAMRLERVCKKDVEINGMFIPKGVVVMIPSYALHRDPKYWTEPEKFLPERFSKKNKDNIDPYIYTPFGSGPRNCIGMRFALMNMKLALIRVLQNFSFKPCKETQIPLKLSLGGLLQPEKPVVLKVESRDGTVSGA
# In short: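 Luminescent readout (RLU) proportional to CYP3A4 activity, from luciferin generated off a proluciferin substrate. Enzyme–substrate mix plus compound 10 min at room temp, NADPH regeneration 1 h, detection reagent 20 min.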
# [11] = target: Nuclear receptor subfamily 1 group I member 2 (Homo sapiens) (UniProt O75469); test: Human pregnane X receptor (PXR) small molecule agonists, qHTS assay (AID 1346982); also: nearly all actives have a fitted effect of over 35% in size; also: potency is read from the fitted curve at half-maximal effect
# Nuclear receptor subfamily 1 group I member 2 (Homo sapiens), sequence (O75469 whole entry, looked up): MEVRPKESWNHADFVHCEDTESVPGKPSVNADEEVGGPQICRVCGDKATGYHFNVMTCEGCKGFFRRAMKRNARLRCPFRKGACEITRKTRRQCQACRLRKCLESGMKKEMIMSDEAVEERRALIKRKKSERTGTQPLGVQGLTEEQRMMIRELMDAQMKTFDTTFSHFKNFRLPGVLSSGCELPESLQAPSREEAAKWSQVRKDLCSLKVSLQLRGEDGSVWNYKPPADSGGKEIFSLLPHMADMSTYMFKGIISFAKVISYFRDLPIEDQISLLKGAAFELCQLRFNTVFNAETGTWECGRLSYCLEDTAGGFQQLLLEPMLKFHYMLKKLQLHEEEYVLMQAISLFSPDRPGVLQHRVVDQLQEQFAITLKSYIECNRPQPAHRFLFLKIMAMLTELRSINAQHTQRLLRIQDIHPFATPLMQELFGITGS
# In short: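 Cells: HepG2 stably carrying PXR-Luc. Medium held 5% charcoal-stripped FBS. Compounds in DMSO added after 5 hr plating, incubated 24 hr, then luminescence quantified with ONE-Glo.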
# [12] = Caspase-3/7 induction in HepG2 cells by small molecules, qHTS assay (AID 1346978); also: nearly all actives have a fitted effect of over 15% in size
# In short: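 Wild-type HepG2 cells (2,000/well) were settled 5 h at 37 C, 5% CO2, then exposed to compounds in DMSO for 17 h. Caspase-3/7 activity was read by luminescence 30 min after adding Caspase-Glo 3/7 reagent at room temperature.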
# [13] = target: Nuclear receptor subfamily 1 group I member 2 (Rattus norvegicus) (UniProt Q9R1A7); test: Rat pregnane X receptor (rPXR) activation by small molecules, qHTS assay (AID 1346983); details: rPXR luciferase reporter cells, One-Glo luminescence, 24 h; max activation: stronger effect = higher value; also: nearly all actives have a fitted effect of over 20% in size; also: potency is read from the fitted curve at half-maximal effect
# Nuclear receptor subfamily 1 group I member 2 (Rattus norvegicus), sequence (Q9R1A7 whole entry, looked up): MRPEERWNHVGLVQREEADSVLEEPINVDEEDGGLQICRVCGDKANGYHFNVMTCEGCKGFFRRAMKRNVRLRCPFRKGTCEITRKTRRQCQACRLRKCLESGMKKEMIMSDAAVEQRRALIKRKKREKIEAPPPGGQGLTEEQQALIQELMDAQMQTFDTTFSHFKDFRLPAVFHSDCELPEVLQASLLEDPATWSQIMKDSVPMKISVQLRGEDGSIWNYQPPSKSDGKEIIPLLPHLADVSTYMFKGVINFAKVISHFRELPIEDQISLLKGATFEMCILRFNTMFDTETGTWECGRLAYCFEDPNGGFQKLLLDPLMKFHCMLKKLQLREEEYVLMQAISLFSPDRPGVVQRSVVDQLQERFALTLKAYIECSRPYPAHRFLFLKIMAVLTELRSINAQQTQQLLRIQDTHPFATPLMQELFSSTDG
# In short: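 Cell-based rPXR luciferase reporter assay, 2,000 cells per well, rested 5hr at 37 C before compound addition in DMSO, then 24 hr at 37 C. One-Glo reagent was added and luminescence read after 30 min at room temperature.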
# [14] = target: Nuclear receptor subfamily 1 group I member 2 (Homo sapiens) (UniProt O75469); test: CYP3A4 induction through human pregnane X receptor (PXR) by small molecules, qHTS assay (AID 1346984); also: nearly all actives have a fitted effect of over 40% in size; also: potency is read from the fitted curve at half-maximal effect
# In short: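 Quantitative HTS in DPX-2 cells, i.e. HepG2 transfected with PXR response element and CYP3A4-promoter luciferase. Compounds in DMSO incubated 24hr at 37C; then P450-Glo CYP3A4 substrate, 3uM final, 3hr; One-Glo luminescence.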
# [15] = target: Nuclear receptor subfamily 1 group I member 2 (Homo sapiens) (UniProt O75469); test: Human pregnane X receptor (PXR) activation by small molecules, qHTS assay (AID 1346985); also: nearly all actives have a fitted effect of over 40% in size; also: potency is read from the fitted curve at half-maximal effect
# In short: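 DPX-2 cells (HepG2 co-transfected with a PXR response element and a CYP3A4-promoter luciferase construct) were seeded at 2,000 per well, rested 5 hr at 37C, then exposed to DMSO-dissolved compounds for 24 hr. Activation was read as luciferase luminescence.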
smiles,measurement,setting,value
CC(COCCO)OCCO (stereo not drawn),Potency,[1],inactive
same,Potency,[2],inactive
same,Potency,[3],inactive
same,Potency,[4],inactive
same,Potency,[5],25.8 µM (active)
same,Potency,[6],inactive
same,Potency,[7],inactive
same,Potency,[8],inactive
same,Potency,[9],inactive
same,Potency,[10],inactive
Cc1ccccc1S(=O)(=O)O,Potency,[1],inactive
same,Potency,[2],inactive
same,Potency,[4],inactive
same,Potency,[11],inactive
same,Potency,[5],inactive
same,Potency,[6],inactive
same,Potency,[7],inactive
same,Potency,[8],inactive
same,Potency,[9],inactive
same,Potency,[10],inactive
CCCCC(CC)COC(=O)CCCCCCCCC(=O)OCC(CC)CCCC (stereo not drawn),Potency,[1],inactive
same,Potency,[2],inactive
same,Potency,[3],inactive
same,Potency,[4],inactive
same,Potency,[11],inactive
same,Potency,[6],inactive
same,Potency,[7],inactive
same,Potency,[8],39.9 µM (active)
same,Potency,[9],inactive
same,Potency,[10],inactive
O=P(O)(OCc1ccccc1)OCc1ccccc1,Potency,[1],inactive
same,Potency,[2],inactive
same,Potency,[3],inactive
same,Potency,[4],inactive
same,Potency,[11],inactive
same,Potency,[5],inactive
same,Potency,[6],inactive
same,Potency,[8],inactive
same,Potency,[9],inactive
same,Potency,[10],inactive
CCOCC(O)COc1ccc(NC(=O)CC[S+](C)C)cc1 (stereo not drawn),Potency,[12],inactive
same,Potency,[2],inactive
same,Potency,[3],inactive
same,Potency,[4],inactive
same,Potency,[11],inactive
same,max activation,[13],-0.952%
same,Potency,[14],inactive
same,Potency,[15],inactive
same,Potency,[6],inactive
same,Potency,[7],inactive
same,Potency,[9],inactive
same,Potency,[10],inactive
CCCn1cnc2c1c(=O)n(CCCCC(C)=O)c(=O)n2C,Potency,[1],inactive
same,Potency,[3],inactive
same,Potency,[4],inactive
same,Potency,[11],inactive
same,Potency,[7],inactive
same,Potency,[9],inactive
same,Potency,[10],inactive
NC(N)=NCCC[C@H](N)C(=O)O,caspase activation,[12],0.0391% [at 8.39 µM]
same,"activity change, negative = cytotoxicity",[2],-0.503% [at 8.39 µM]
same,caspase-3/7 activation,[3],0.0695% [at 8.39 µM]
same,"activity change, negative = cytotoxicity",[4],-0.647% [at 8.39 µM]
same,activation,[11],-5.55% [at 8.39 µM]
same,"activity change, negative = inhibition",[5],-7.41% [at 10.5 µM]
same,"activity change, negative = inhibition",[6],24.2% [at 10.5 µM]
same,"activity change, negative = inhibition",[7],10.6% [at 10.5 µM]
same,"activity change, negative = inhibition",[8],1.33% [at 10.5 µM]
same,"activity change, negative = inhibition",[9],5.88% [at 6.97 µM]
same,"activity change, negative = inhibition",[10],0.752% [at 10.5 µM]
CC(C)Nc1ccc(NC(C)C)c2c1C(=O)c1ccccc1C2=O,Potency,[1],14.2 µM (active)
same,Potency,[2],25.3 µM (active)
same,Potency,[3],inactive
same,Potency,[4],16 µM (active)
same,Potency,[11],1.27 µM (active)
same,Potency,[5],inactive
same,Potency,[8],2.34 µM (active)
same,Potency,[9],inactive
same,Potency,[10],3.3 µM (active)
CCCCCCCCCc1ccc(OCCOCCO)cc1,Potency,[1],5.74 µM (active)
same,Potency,[3],inactive
same,Potency,[4],20.4 µM (active)
same,Potency,[11],6.44 µM (active)
same,max activation,[13],-12.1%
same,Potency,[14],inactive
same,Potency,[15],inactive
same,Potency,[5],23.6 µM (active)
same,Potency,[6],16.7 µM (active)
same,Potency,[7],10.6 µM (active)
same,Potency,[8],inactive
same,Potency,[9],8.17 µM (active)
same,Potency,[10],8.39 µM (active)
CCCCCCCCCCCC(=O)OC[C@@H](O)[C@H]1OC[C@H](OCCO)[C@H]1OCCO,Potency,[1],inactive
same,Potency,[2],inactive
same,Potency,[4],inactive
same,Potency,[5],inactive
same,Potency,[6],inactive
same,Potency,[8],inactive
same,Potency,[9],inactive
same,Potency,[10],17.4 µM (active)
Nc1cccc(S(=O)(=O)c2cccc(N)c2)c1,Potency,[1],inactive
same,Potency,[2],inactive
same,Potency,[3],inactive
same,Potency,[4],inactive
same,Potency,[5],inactive
same,Potency,[6],35.6 µM (active)
same,Potency,[8],inactive
same,Potency,[9],inactive
same,Potency,[10],10 µM (active)
C[C@H]1C[C@H]2[C@@H]3CCC4=CC(=O)C=C[C@]4(C)[C@@]3(Cl)[C@@H](O)C[C@]2(C)[C@@]1(O)C(=O)CO,Potency,[1],inactive
same,Potency,[3],inactive
same,Potency,[4],inactive
same,Potency,[13],5.62 µM (active)
same,Potency,[14],15.8 µM (active)
same,Potency,[15],11.2 µM (active)
same,Potency,[5],30.9 µM (active)
same,Potency,[7],17.4 µM (active)
same,Potency,[8],inactive
same,Potency,[10],inactive
CC(=O)c1cccc([N+](=O)[O-])c1,Potency,[12],inactive
same,Potency,[2],inactive
same,Potency,[3],inactive
same,Potency,[4],inactive
same,Potency,[11],inactive
same,Potency,[6],inactive
same,Potency,[7],inactive
same,Potency,[8],35.5 µM (active)
same,Potency,[9],inactive
same,Potency,[10],inactive
c1ccc(C(O[C@H]2CCCN(CCc3ccc4c(c3)OCO4)C2)c2ccccc2)cc1,Potency,[12],inactive
same,Potency,[2],inactive
same,Potency,[3],inactive
same,Potency,[5],2.45 µM (active)
same,Potency,[7],15.5 µM (active)
same,Potency,[8],30.9 µM (active)
same,Potency,[9],0.535 µM (active)
COC(C)(C)CCO,Potency,[12],inactive
same,Potency,[2],inactive
same,Potency,[3],inactive
same,Potency,[4],inactive
same,Potency,[11],inactive
same,Potency,[6],inactive
same,Potency,[7],inactive
same,Potency,[8],inactive
same,Potency,[9],inactive
same,Potency,[10],inactive
COc1cc(C(=O)OCCCN2CCCN(CCCOC(=O)c3cc(OC)c(OC)c(OC)c3)CC2)cc(OC)c1OC,Potency,[12],inactive
same,Potency,[2],23.7 µM (active)
same,Potency,[3],inactive
same,Potency,[4],26.6 µM (active)
same,Potency,[11],29.8 µM (active)
same,Potency,[8],inactive
same,Potency,[9],6.01 µM (active)
Cc1oc2c(NC(=O)c3c(Cl)cccc3Cl)cccc2c1C(C)(C)O,Potency,[12],inactive
same,Potency,[2],61.1 µM (active)
same,Potency,[3],inactive
same,Potency,[5],inactive
same,Potency,[6],inactive
same,Potency,[8],31.7 µM (active)
same,Potency,[9],inactive
same,Potency,[10],28.3 µM (active)
CC(C)(C)Cl,Potency,[12],inactive
same,Potency,[2],inactive
same,Potency,[4],inactive
same,Potency,[6],inactive
same,Potency,[7],inactive
same,Potency,[9],inactive
same,Potency,[10],inactive
C1CCCNCCC1,Potency,[12],inactive
same,Potency,[2],inactive
same,Potency,[3],inactive
same,Potency,[4],inactive
same,Potency,[11],inactive
same,Potency,[5],inactive
same,Potency,[6],inactive
same,Potency,[7],inactive
same,Potency,[8],inactive
same,Potency,[9],inactive
same,Potency,[10],inactive
O=C(OCCc1ccccc1)c1ccccc1,Potency,[12],inactive
same,Potency,[2],inactive
same,Potency,[3],inactive
same,Potency,[4],inactive
same,Potency,[11],inactive
same,Potency,[6],12.6 µM (active)
same,Potency,[8],20 µM (active)
same,Potency,[9],inactive
same,Potency,[10],inactive
